Our source for the Potency values is PubChem BioAssay (Tox21).

The nature of experiment [1]: qHTS assay to identify small molecule antagonists of the glucocorticoid receptor (GR) signaling pathway - cell viability counter screen (AID 720693). Note: nearly all actives have a fitted effect of over 55% in size. A general note: In qHTS, concentration-response curves come from the screen itself.
Experiment [2] can be described thus: qHTS assay for identifying genotoxic compounds that show differential cytotoxicity against isogenic chicken DT40 cell lines with known DNA damage response pathways - wild type cell line (AID 743012). Note: nearly all actives have a fitted effect of over 60% in size. A digest of the protocol: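 Viability by ATP luminescence (CellTiter-Glo, 30 min RT) after 40 h compound treatment at 37 C/5% CO2, using 300 parental DNA repair-proficient DT40 cells per well.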

Experiment [3] in a line: qHTS assay for identifying genotoxic compounds that show differential cytotoxicity against isogenic chicken DT40 cell lines with known DNA damage response pathways - Rev3 mutant cell line (AID 743014). Note: nearly all actives have a fitted effect of over 55% in size.
Experiment [4] is described as follows: qHTS assay for identifying genotoxic compounds that show differential cytotoxicity against isogenic chicken DT40 cell lines with known DNA damage response pathways - Rad54/Ku70 mutant cell line (AID 743015). Note: nearly all actives have a fitted effect of over 60% in size.
Experiment [5] is described as follows: qHTS assay to identify small molecule antagonists of the androgen receptor (AR) signaling pathway - cell viability counter screen (AID 743033; note: nearly all actives have a fitted effect of over 45% in size).
Experiment [6] in a line: qHTS assay to identify small molecule antagonists of the androgen receptor (AR) signaling pathway using the MDA cell line - cell viability counter screen (AID 743041; note: nearly all actives have a fitted effect of over 45% in size). A digest of the protocol: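 Viability read by CellTiter-Fluor fluorescence in the same wells as the antagonist screen, added after 15.5 h of a 16 h, 37C exposure. Human breast carcinoma MDA-kb2 AR-luc cells, compounds co-dosed with agonist R1881.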

The nature of experiment [7]: qHTS assay to identify small molecule antagonists of the thyroid receptor (TR) signaling pathway - cell viability counter screen (AID 743064). Note: nearly all actives have a fitted effect of over 50% in size. A digest of the protocol: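 Counter screen for cytotoxicity: compound plus T3 (1 nM final) on GH3.TRE-Luc cells, 23.5 h at 37 °C, then fluorescence viability readout with CellTiter-Fluor.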

Several values for one entry are separate records, joined by “and”; a condition that tells them apart may be missing. Equal values may be shown once. Results filed as inconclusive are left out. More than one record can exist for a structure, and the calls need not agree. Activity calls are given as the source filed them. Calls come from the whole dose curve; as a rule, active = well fitted curve in the direction sought with a large enough effect in the repeat runs; inconclusive = weak or mixed curves; inactive = no such curve, though single readings can be large; an effect the other way counts as inactive or inconclusive.
Potency is the fitted concentration of half-maximal effect.

As to `CC(=O)CC(C)=O`, the Potency entry in experiment [1], in experiment [2], in experiment [3], in experiment [4], in experiment [5] and in experiment [6] was “inactive” in each case. Moreover, the Potency entry in experiment [7] was “inactive”.

Consider `O=C(OCc1ccccc1)c1ccc(O)cc1`, for which the Potency entry in experiment [1], in experiment [2], in experiment [3], in experiment [5], in experiment [6] and in experiment [7] was “inactive” throughout. In addition, the Potency in experiment [4] was 61.1 µM (active).

In the case of `Cc1cccc2n[nH]nc12`, the Potency entry in experiment [1], in experiment [2], in experiment [3], in experiment [4], in experiment [5] and in experiment [6] was “inactive” in each case. In addition, in experiment [7], the Potency entry is “inactive”.

On to `CC(N)=O`, for which the Potency result in experiment [1], in experiment [2], in experiment [3], in experiment [4], in experiment [5] and in experiment [7] was “inactive” in each case.

With `CC(C)(c1ccccc1)c1ccc(Nc2ccc(C(C)(C)c3ccccc3)cc2)cc1`, the Potency result in experiment [1], in experiment [5] and in experiment [7] was “inactive” each time. Moreover, the Potency entry in experiment [2] is “inactive and 54.5 µM (active)”; in experiment [3], “inactive and 54.5 µM (active)”; in experiment [4], “inactive and 61.1 µM (active)”.

For the compound `CC[C@H]1CN2CCc3cc(OC)c(OC)cc3[C@@H]2C[C@@H]1C[C@H]1NCCc2cc(OC)c(OC)cc21`, the Potency was 4.92 µM (active) in experiment [1]; 18.8 nM (active) and 24.4 nM (active) in experiment [2]; 23.7 nM (active) and 19.4 nM (active) in experiment [3]; 23.7 nM (active) and 21.8 nM (active) in experiment [4]; 6.88 µM (active) in experiment [6]; 84.1 nM (active) and 97.2 nM (active) in experiment [7].

For the compound `C=CS(=O)(=O)O`, the Potency entry in experiment [1], in experiment [2], in experiment [3], in experiment [4], in experiment [5] and in experiment [7] was “inactive” each time.

Regarding `NCCO`, the Potency result in experiment [1], in experiment [2], in experiment [4], in experiment [5] and in experiment [7] was “inactive” each time. The Potency entry in experiment [3] is “inactive and 68.6 µM (active)”.

Turning to `Nc1ccc2cc3ccccc3cc2c1`, the Potency result in experiment [1], in experiment [2] and in experiment [5] was “inactive” throughout.

Take `c1cnc2cc3c(cc2n1)C1CNCC3C1`: the Potency result in experiment [1], in experiment [2], in experiment [3], in experiment [4], in experiment [6] and in experiment [7] was “inactive” throughout.

As to `CNCCC(Oc1ccc(C(F)(F)F)cc1)c1ccccc1` (centres undefined), in experiment [1], the Potency result is “inactive”. Further, the Potency was 5.31 µM (active) and 9.56 µM (active) in experiment [2]; 6.68 µM (active) and 6.03 µM (active) in experiment [3]; 6.68 µM (active) and 8.52 µM (active) in experiment [4]; 48.4 µM (active) in experiment [5]; 11.9 µM (active) and 9.56 µM (active) in experiment [7].

As for `Cc1ccnc2c1NC(=O)c1cccnc1N2C1CC1`, the Potency result in experiment [1], in experiment [2], in experiment [3], in experiment [4], in experiment [5] and in experiment [7] was “inactive” each time.

Turning to `CC(=O)N[C@@H](CS)C(=O)O`, the Potency entry in experiment [1], in experiment [2], in experiment [3], in experiment [4], in experiment [5] and in experiment [7] was “inactive” throughout.

On to `Clc1ccc2c(c1)C(N1CCNCC1)=Nc1ccccc1O2`, for which the Potency entry in experiment [1] and in experiment [5] was “inactive” throughout. The Potency was 26.6 µM (active) and 7.7 µM (active) in experiment [2]; 29.8 µM (active) and 9.69 µM (active) in experiment [3]; 26.6 µM (active) and 10.9 µM (active) in experiment [4]; 30.6 µM (active) in experiment [7].

Take `CC(C(O)c1ccc(O)cc1)N1CCC(Cc2ccccc2)CC1` (centres undefined): the Potency result in experiment [1] and in experiment [5] was “inactive” throughout. For the same compound, the Potency is 2.11 µM (active) in experiment [2], 335 nM (active) in experiment [3], 0.668 µM (active) in experiment [4] and 21.1 µM (active) in experiment [7].

As for `Cc1cccc([N+](=O)[O-])c1C(=O)O`, the Potency result in experiment [1], in experiment [2], in experiment [3], in experiment [4], in experiment [5] and in experiment [7] was “inactive” each time.

As for `CNC1(C)C2CCC(C2)C1(C)C` (centres undefined), the Potency entry in experiment [1], in experiment [2], in experiment [3], in experiment [4], in experiment [5] and in experiment [7] was “inactive” each time.

Regarding `COc1ccc(COC(C)=O)cc1`, the Potency entry in experiment [1], in experiment [2], in experiment [3], in experiment [4], in experiment [5] and in experiment [7] was “inactive” each time.

Take `CCC(CO)(CO)COCC(CC)(CO)CO`: the Potency entry in experiment [1], in experiment [2], in experiment [4], in experiment [5], in experiment [6] and in experiment [7] was “inactive” throughout.

In the case of `O=C(Oc1ccccc1)c1ccccc1O`, the Potency result in experiment [1], in experiment [2], in experiment [3], in experiment [5] and in experiment [7] was “inactive” throughout. Besides, in experiment [4], the Potency entry is “inactive and 61.1 µM (active)”.

Turning to `Cc1occc(=O)c1OC(=O)C(C)C`, the Potency result in experiment [1], in experiment [2], in experiment [4], in experiment [5], in experiment [6] and in experiment [7] was “inactive” in each case.

With `Cc1cc(Cc2cc(C)cc(C(C)(C)C)c2O)c(O)c(C(C)(C)C)c1`, the Potency in experiment [1] is 12.4 µM (active) and 13.8 µM (active); in experiment [2], 15.4 µM (active) and 17.2 µM (active); in experiment [3], 13.8 µM (active) and 19.3 µM (active); in experiment [4], 9.74 µM (active) and 15.4 µM (active); in experiment [5], 22 µM (active); in experiment [7], 15.4 µM (active) and 12.2 µM (active).

Consider `C=C(C)C1CC=C(C)C(OC(C)=O)C1` (centres undefined), for which the Potency entry in experiment [1], in experiment [2], in experiment [3], in experiment [4], in experiment [5] and in experiment [7] was “inactive” throughout.

As for `CC[C@]1(O)C[C@@H]2CN(CCc3c([nH]c4ccccc34)[C@@](C(=O)OC)(c3cc4c(cc3OC)N(C)[C@H]3[C@@](O)(C(=O)OC)[C@H](OC(C)=O)[C@]5(CC)C=CCN6CC[C@]43[C@@H]65)C2)C1`, the Potency entry in experiment [1] and in experiment [6] was “inactive” each time. Further, the Potency was 53.1 nM (active) and 29.8 nM (active) in experiment [2]; 53.1 nM (active) and 29.8 nM (active) in experiment [3]; 75 nM (active) and 53.1 nM (active) in experiment [4]; 188 nM (active) and 266 nM (active) in experiment [7].
